According to PubChem BioAssay AID504444 (National Center for Advancing Translational Sciences (NCATS), 2011):
The whole screen tested about 360,000 compounds, of which about 7,500 (2.1%) were called active. Roughly 20% stayed inconclusive and do not appear here. The call rests on the fitted dose curve; in most records, active means well fitted inhibition curve with a large enough effect; inconclusive means small, poorly fitted or top-dose-only effect, or effect the other way; inactive means flat fitted curve, though single readings scatter. The full list was thinned out, with actives kept by preference.

Experiment: Nrf2 qHTS screen for inhibitors; further: nearly all actives have a fitted effect of over 60% in size
Details: A549 ARE-Fluc reporter, luciferase luminescence, 18-24 h; series mostly up to 46 µM; activity change, negative = inhibition: at the top concentration
Method in brief: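 Nrf2 activity is the BugLite luminescence, read 15 min after reagent at room temperature, following CellTiter-Fluor cytotoxicity readout (30 min, 37C). Compound titrations were applied for 18-24 h to 5000 A549 ARE_Fluc cells/well in 5% FBS OPTI-MEM.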
On the % scale 0 is the no-effect control and ±100 the full control effect; potency means the concentration at half of the fitted maximal effect.

SMILES | activity change, negative = inhibition | Potency
N#CN1CCC(NC(=O)c2ccc(F)cc2)CC1 | 11.4% (inactive) | –
COc1cc(OC)cc(-c2c(-c3cccs3)c3cc(-c4ccc(OC)nc4)ccc3n2C)c1 | -22.5% (inactive) | –
O=C(CSc1nnc(-c2ccccc2F)o1)Nc1cccc(C(F)(F)F)c1 | 9.58% (inactive) | –
COc1ccc(C2=NC(c3ccncc3)=Nc3ccc(Br)cc3N2)cc1 | -17.2% (inactive) | –
COc1ccc(Cn2c(=O)sc3ccccc32)cc1OC | – | 25.9 µM (active)
O=C(Cc1ccc(Br)cc1)N1CCN(c2ccccn2)CC1 | -16.2% (inactive) | –
Cc1ccc(C)c(S(=O)(=O)N2CCN(C(=O)Nc3ccccc3)CC2)c1 | -16.1% (inactive) | –
O=C1C=C(c2cccc(Cl)c2)C[C@@H](c2ccc(F)cc2)C1 | -1.21% (inactive) | –
Cc1ccc(NC(=O)CCNC(=O)c2ccc([N+](=O)[O-])cc2)cc1S(=O)(=O)N1CCOCC1 | – | inactive
O=C(CN1CCN(c2nc(-c3ccccc3)cs2)CC1)NCc1ccc2c(c1)OCO2 | – | 23.1 µM (active)
COc1ccc(-c2noc(CCC(=O)N3CCN(c4cccc(C)c4)CC3)n2)cc1 | -21.2% (inactive) | –
COc1ccc(S(=O)(=O)N2CCN(C(=S)NCC3CCCO3)CC2)cc1OC (stereo unspecified) | -20.4% (inactive) | –
Brc1nc2ncnc(NCc3ccco3)c2[nH]1 | -18.6% (inactive) | –
S=C(NCC1CCCO1)N1CCN(c2ccc(Cl)c(Cl)c2)CC1 (stereo unspecified) | – | 14.6 µM (active)
CCn1nnc2cc(C(=O)Nc3ccc(C(=O)OC(C)C)cc3)ccc21 | -0.376% (inactive) | –
Cc1sc(C2C(C#N)=C(N)N(c3cccc(Cl)c3)C3=C2C(=O)CCC3)cc1CN1CCOCC1 (stereo unspecified) | 24.2% (inactive) | –
CN(CC(=O)Nc1ccc(OC(F)F)cc1)S(=O)(=O)/C=C/c1ccccc1 | -13.5% (inactive) | –
Cc1cccc(C)c1OC(=O)CSc1nnc(-c2ccccc2)o1 | -3.7% (inactive) | –
Cc1nc2ccccc2c(C(=O)O)c1-c1ccccn1 | 0.203% (inactive) | –
CCCCCCn1nnc2sc(-c3ccccc3)cc2c1=O | 12.6% (inactive) | –
CC(=O)Nc1ccc(NC(=O)C2CCCN(S(=O)(=O)c3ccc(Cl)cc3)C2)cc1 (stereo unspecified) | 9.54% (inactive) | –
CCCc1cc(=O)[nH]c(SCC(=O)Nc2ccc(C(=O)Nc3ccccc3OC)cc2)n1 | -28.8% (inactive) | –
O=c1n(Cc2cccc(C(F)(F)F)c2)c2ccccc2c2nc(-c3ccccc3)nn12 | -0.836% (inactive) | –

SMILES | activity change, negative = inhibition | Potency
COc1cc(C(=O)N(C)Cc2cccc(OC)c2OC)ccc1OCC(=O)Nc1cccc(C(F)(F)F)c1 | – | 25.9 µM (active)
O=C(c1ccc(Cl)c(S(=O)(=O)N2CCCCCC2)c1)N1CCN(c2ccc(O)cc2)CC1 | – | 23.1 µM (active)
O=C(CNS(=O)(=O)c1ccccc1)N1CCN(C(=O)c2ccco2)CC1 | 12.4% (inactive) | –
O=C(CCC(=O)N1CCN(S(=O)(=O)c2ccc(Cl)cc2)CC1)NCc1cccc(C(F)(F)F)c1 | – | 8.2 µM (active)
Cc1ccc(-c2nc(CS(=O)(=O)CC(=O)NCc3ccccc3Cl)c(C)o2)cc1 | -22.6% (inactive) | –
COc1ccc2c(C)c(CCC(=O)NCc3ccc(OC)c(OC)c3)c(=O)oc2c1 | 12.2% (inactive) | –
CC(=O)NC(c1cccs1)c1cc(Br)c2cccnc2c1O (stereo unspecified) | -1.64% (inactive) | –
CCOC(=O)c1cccc(NC(=O)C(Cc2ccccc2)NS(=O)(=O)c2cccc3nsnc23)c1 (stereo unspecified) | 24.3% (inactive) | –
COc1c(Cl)cc(C(=O)N(Cc2ccccc2F)C2CCS(=O)(=O)C2)cc1Cl (stereo unspecified) | 20.2% (inactive) | –
O=C(NCc1ccccc1CN1CCCC1)c1cccc(S(=O)(=O)Nc2ccc(F)cc2)c1 | 1.66% (inactive) | –
O=S(=O)(Nc1ccc2nc(N3CCOCC3)sc2c1)c1ccccc1 | 11.5% (inactive) | –
CC(=O)c1c(C)[nH]c(C(=O)OCC(=O)NCCC(C)C)c1C | – | 11.6 µM (active)
COc1ccccc1C(=O)c1ccccc1C(=O)c1ccccc1 | 0.817% (inactive) | –
CN(C(=O)c1cccc(NC(=O)Cc2cccc(NC(=O)C3CCCN(C(=O)C4CC4)C3)c2)c1)C1CCC1 (stereo unspecified) | -3.67% (inactive) | –
COc1ccc(CCNC(=O)COc2cc(C)cc3oc(=O)c(C)c(C)c23)cc1OC | -9.86% (inactive) | –
Cn1c(Cc2cccc3ccccc23)nnc1SCC(=O)N1CCN(c2cccc(Cl)c2)CC1 | – | 10.3 µM (active)
CC(C)(CNC(=O)c1ccc(Cl)c(S(=O)(=O)N2CCc3ccccc3C2)c1)N1CCOCC1 | – | 13 µM (active)
COc1ccc(-c2csc(N3CCN(Cc4ccc5c(c4)OCO5)CC3)n2)cc1 | -26.4% (inactive) | –
CCCSc1ncc(Cl)c(C(=O)Nc2sc3c(c2C(=O)NCCOC)CCCC3)n1 | -19.9% (inactive) | –
CC(Sc1oc(-c2ccco2)nc1S(=O)(=O)c1ccc(Br)cc1)c1ccccc1 (stereo unspecified) | 8.26% [at 9.27 µM] (inactive) | –
CCc1cc2c(NC(Cc3ccccc3)C(=O)O)ncnc2s1 (stereo unspecified) | -4.74% (inactive) | –
O=C1CC[C@@H]2CC3(C[C@@H]4CCN1[C@H]24)Nc1cc([N+](=O)[O-])ccc1NC3=NC1CCCCC1 (stereo partly specified) | 5.71% (inactive) | –
COc1ccccc1NC(=O)c1sc2nc(C)c(C(=O)Nc3ccc(Cl)cc3)c(-c3ccc(Br)cc3)c2c1N | 6.36% [at 9.27 µM] (inactive) | –

SMILES | activity change, negative = inhibition | Potency
COc1cccc2oc(CCc3ccccc3)cc(=O)c12 | 16.4% (inactive) | –
NC(=O)C1CCN(C(=O)c2cc(S(=O)(=O)N3CCN(c4ccccc4)CC3)ccc2Cl)CC1 | -14.7% (inactive) | –
COc1ccc(-n2c(C)cc(C(=O)COC(=O)c3cc(OC)c(OC)cc3NC(=O)c3cccs3)c2C)cc1 | -0.74% (inactive) | –
CNC(=O)c1cccc2nc3ccccc3nc12 | – | 5.8 µM (active)
CCCc1nc2sc3c(c2c(=O)n1NC(=O)CCCl)CCCC3 | – | 11.6 µM (active)
Cc1cc2nnc(SCC(=O)N3CCN(c4ccccc4)CC3)n2c(N)n1 | 10.4% (inactive) | –
COc1cc(/C=N/NC(=O)c2ccccc2)ccc1OS(=O)(=O)c1ccccc1 | 0.205% (inactive) | –
Cc1ccc(OCCNC(=O)c2cccc(S(=O)(=O)N3CCN(Cc4ccccc4)CC3)c2)cc1 | – | 11.6 µM (active)
O=C(NCCc1ccco1)c1ccc(OCc2cn3ccccc3n2)cc1 | 23.3% (inactive) | –
O=C(OCCOc1ccccc1F)c1cc(S(=O)(=O)N2CCOCC2)ccc1F | -14.5% (inactive) | –
CC(C)Cn1c(-c2ccc(S(=O)(=O)N3CCOCC3)cc2)csc1=Nc1cc(Cl)ccc1Cl | -3.88% (inactive) | –
Cc1ccc2cccc(NC(=O)c3cccc4ccccc34)c2n1 | -5.31% (inactive) | –
O=C(COC(=O)c1c2c(nc3ccccc13)/C(=C\c1cccs1)CCC2)Nc1ccccc1Cl | -9.33% (inactive) | –
CCN1CCN(CCCNC(=O)c2ccc3c(c2)sc2nc(-c4ccc(OC)cc4)cn23)CC1 | -26% (inactive) | –
O=C(N[C@H]1C/C=C\C(c2cccc(F)c2)N(Cc2ccccc2)C(=O)C1)OCC1c2ccccc2-c2ccccc21 (stereo partly specified) | 11.2% (inactive) | –
Cc1nn(-c2ccccc2)c(C)c1NC(=O)COC(=O)c1cc(Cl)ccc1O | -12.6% (inactive) | –
COc1ccc(CNCCCn2cnc3c(OCc4ccccc4)ncnc32)cc1 | 19.7% (inactive) | –
Cc1ccc(S(=O)(=O)N2CCN(c3nc(-n4cnc5ccccc54)nc4ccccc34)CC2)cc1 | 18.1% (inactive) | –
Cc1cc(C)cc(C(=O)NC(CC(N)=O)c2ccc(N3CCC(N4CCCCC4)CC3)c([N+](=O)[O-])c2)c1 (stereo unspecified) | -6.31% (inactive) | –
Oc1ccccc1N1CCN(c2ncnc3sc(-c4ccccc4)cc23)CC1 | -16.1% (inactive) | –
COc1cccc(/C=N/Nc2ccc(S(=O)(=O)Nc3ccccc3C(=O)O)cc2[N+](=O)[O-])c1O | -6.93% (inactive) | –
Cc1ccc(C(=O)NCCSc2c(C)[nH]c3ccccc23)cc1C | -4.57% [at 9.27 µM] (inactive) | –
O=c1c([N+](=O)[O-])cccn1Cc1ccc(F)cc1Cl | – | 25.9 µM (active)

SMILES | activity change, negative = inhibition | Potency
Cc1nc(N2CCC(C)CC2)c2c(C)c(C(=O)Nc3cc(F)ccc3C)sc2n1 | -18.6% (inactive) | –
O=C1c2ccccc2C2=Nc3ccccc3SC(c3ccccc3F)C12 (stereo unspecified) | – | 23.1 µM (active)
CCN(C(=O)c1sc2cc(OC)ccc2c1Cl)c1ccccc1 | -27.9% (inactive) | –
Cc1ccc(CCNC(=O)c2nnc(Cc3cccc(F)c3)o2)cc1 | -25.7% (inactive) | –
CC/C(=C\c1ccc(Cl)cc1)c1ccncc1 | 10.8% (inactive) | –
CC1CCCC(NC(=O)c2cc(S(=O)(=O)N3CCCCC3)ccc2Cl)C1C (stereo unspecified) | 12.3% (inactive) | –
O=C1CC(c2ccccc2)CC2=C1C(c1ccco1)n1nc(C(F)(F)F)nc1N2 (stereo unspecified) | -5.13% (inactive) | –
O=C(Nc1cccc(S(=O)(=O)Nc2ccc(Cl)cc2)c1)c1ccc2c(c1)OCCO2 | – | 10.3 µM (active)
O=C(Oc1cccc(C(=S)N2CCOCC2)c1)c1cccc(Cl)c1 | -4.92% (inactive) | –
COC(=O)[C@@]1(C)[C@H]2C(=O)N(Cc3ccccc3)C(=O)[C@H]2[C@H]2CN=C(SCC3CC3)N21 | 14.1% (inactive) | –
C=CCCC(=O)N1C[C@H]2CON(C)[C@H]2C[C@H]1c1cccc(Nc2ccccc2)c1 | 6.32% (inactive) | –
COc1ccc(N2CCN(C(=O)CCc3nc(-c4ccc(C)cc4)no3)CC2)cc1 | -18.5% (inactive) | –
CC1=Nc2cc(C(=O)N3CCC(C)CC3)ccc2Sc2ccc(Cl)cc21 | – | 16.4 µM (active)
COC(=O)Cc1ccc(Oc2ncc(C(F)(F)F)cc2Cl)cc1 | -1.72% (inactive) | –
COc1ccc2c(c1)c(N1CCCC1=O)c(C(=O)Nc1ccc(OC)c(Cl)c1)n2C | -35.3% (inactive) | –
CCCCn1c(SCc2ncc(-c3ccccc3)o2)nc2cc(S(N)(=O)=O)ccc21 | – | 14.6 µM (active)
CCOc1ccc(/C=C(/C#N)c2nnc(N3CCOCC3)n2-c2ccccc2)cc1OC | 3.02% (inactive) | –
COc1ccc2sc(-c3ccc(N(C)C)cc3)c(-c3ccc4cc[nH]c4c3)c2c1 | 11% (inactive) | –
O=C(C(Cl)Cl)N1CCN(c2ccccn2)CC1 | -1.05% (inactive) | –
Nn1c(SCC(=O)NC2CCCc3ccccc32)nnc1C1CC1 (stereo unspecified) | -4.73% (inactive) | –
CCN(CCCNC(=O)c1cc2c(=O)n(CC)c3ccccc3c2s1)Cc1ccccc1 | -3.82% (inactive) | –
O=C(Nc1nnc(SCc2ccc(Cl)cc2Cl)s1)C1COc2ccccc2O1 (stereo unspecified) | -3.38% (inactive) | –
